Reference: paper PMC5540273 (PLoS ONE, 2017)

Experiments:
Conditions in all cases: concentration: 1 μM, replicates: in singlicate; n = 1
CDKL3 = tested on: CDKL3
CDKL5 = tested on: CDKL5
CHEK1 = tested on: CHEK1
CHEK2 = tested on: CHEK2
CIT = tested on: CIT
CLK1 = tested on: CLK1
CLK2 = tested on: CLK2
CLK3 = tested on: CLK3
CLK4 = tested on: CLK4
CSF1R-autoinhibited = tested on: CSF1R-autoinhibited
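Note: KINOMEscan kinase panel screen.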

SMILES | %Inh (CDKL3) [%] | %Inh (CDKL5) [%] | %Inh (CHEK1) [%] | %Inh (CHEK2) [%] | %Inh (CIT) [%] | %Inh (CLK1) [%] | %Inh (CLK2) [%] | %Inh (CLK3) [%] | %Inh (CLK4) [%] | %Inh (CSF1R-autoinhibited) [%]
Cc1nn2c(=O)cc(N3CCOCC3)nc2n1Cc1cccc(Cl)c1Cl [GSK2342769] | 0 | 8 | 26 | 0 | 10 | 20 | 1 | 16 | 22 | 0
CCc1ccc(-c2ccc3c(c2)-c2nn(C)cc2S(=O)(=O)N3C)cc1 | 0 | 0 | 0 | 0 | 0 | 0 | 13 | 0 | 0 | 2
Cc1cc(Nc2nc(-c3cccc(C)n3)nc3ccccc23)ccn1 [GW872411] | 0 | 0 | 0 | 0 | 0 | 11 | 0 | 0 | 0 | 0
Cc1c(Cn2c(C)nn3c(=O)cc(N4CCO[C@H](C)C4)nc23)cccc1C(F)(F)F [GSK2373690] | 0 | 7 | 2 | 0 | 1 | 27 | 16 | 23 | 32 | 0
COC(=O)c1c(-c2ccccc2)c2cc(Br)ccc2c(=O)n1Cc1ccc(S(C)(=O)=O)cc1 | 22 | 26 | 0 | 23 | 23 | 0 | 14 | 0 | 13 | 7
COc1cc2ncn(-c3cc(OCc4ccncc4)c(C(N)=O)s3)c2cc1OC [GSK336313] | 0 | 2 | 0 | 0 | 10 | 42 | 5 | 0 | 0 | 0
O=C(NCc1cccs1)c1cc(C(=O)c2c(Cl)cccc2Cl)c[nH]1 [GW823670] | 21 | 0 | 22 | 0 | 16 | 0 | 22 | 0 | 0 | 0
COc1cccc(C2=C(Nc3cccc(C(=O)O)c3)C(=O)NC2=O)c1 [SB-390770] | 0 | 0 | 0 | 0 | 39 | 9 | 21 | 0 | 20 | 0
COc1ccc(-n2cnc3c(N)ncnc32)cc1 [SKF-97236] | 0 | 0 | 2 | 0 | 19 | 48 | 48 | 0 | 47 | 0
